# Integrin act MD = integrin-mediated muscular dystrophy alleviation activation. AID 624291. 350,000 tested, 0.064% active. alpha7betagal myoblasts, beta-gal FDG fluorescence, 48 h. Potency, µM (series often up to 38.3 µM), inactives show top-dose activation, usual class: activators;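 also: potency is read from the fitted curve at half-maximal effect; 100% = response of the positive control SU9516; nearly all actives have a fitted effect of over 60% in size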
#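 Alpha7betagal+/- myoblasts (passage 13) were plated 16-24 hr, then exposed to compounds (1:260 dilution of DMSO stock) for 48 hours at 37C. After MPER lysis, β-galactosidase reporter activity was read as FDG fluorescence (ex 480/em 540) after 30 minutes.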
# B2AR arrestin = beta2AR (human) beta-arrestin recruitment activity | beta-arrestin recruitment to beta2AR, cell-based reporter | Potency, µM (highest dose often 46.1 µM), for inactives: at the highest dose activation, actives largely listed as activators | 330,000 tested, 0.02% active | AID 492947;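 also: potency is read from the fitted curve at half-maximal effect; 0% = DMSO controls and full agonism = EC100 isoproterenol or metaproterenol; nearly all actives have a fitted effect of over 65% in size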
# DRD3 antagonist = blocks the human D3 dopamine receptor; 360,000 tested, 2.5% active; AID 652054; max response, negative = inhibition, %; D3R cells, DiscoveRx beta-arrestin luminescence, antagonist mode; stronger effect = lower value; P35462; in the data active = max response below about -50%; inconclusive = no clear call, values can overlap the other calls; also: % is scaled to controls: 0 for no effect and ±100 for the full control effect
# Target sequence (P35462 whole entry, looked up): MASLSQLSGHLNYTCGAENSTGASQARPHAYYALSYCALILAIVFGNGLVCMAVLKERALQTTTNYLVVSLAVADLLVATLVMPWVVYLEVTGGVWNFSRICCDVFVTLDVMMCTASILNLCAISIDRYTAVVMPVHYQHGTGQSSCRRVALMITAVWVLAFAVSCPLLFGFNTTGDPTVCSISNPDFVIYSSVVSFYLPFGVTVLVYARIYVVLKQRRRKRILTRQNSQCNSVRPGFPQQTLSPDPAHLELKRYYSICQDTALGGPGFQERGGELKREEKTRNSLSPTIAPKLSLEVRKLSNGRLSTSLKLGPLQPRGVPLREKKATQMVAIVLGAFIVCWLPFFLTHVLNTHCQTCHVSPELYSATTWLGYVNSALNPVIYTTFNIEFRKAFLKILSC
#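 Cells plated overnight at 1500 cells/well, then exposed to library compounds with dopamine controls for 90 minutes at 37 degrees C. DiscoveRx reagent added for 30–60 minutes at room temperature; luminescence read, quantitative HTS format.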
# IDH1 R132H inh = human IDH1 R132H inhibition; O75874; IDH1-R132H enzyme, NADPH consumption, diaphorase/resazurin fluorescence; Potency, µM (titrated, usually from 76.6 µM), for the others: at the highest dose activity change, negative = inhibition, usual class: inhibitors; 390,000 tested, 0.093% active; also: potency is read from the fitted curve at half-maximal effect; % is scaled to controls: 0 for no effect and ±100 for the full control effect; nearly all actives have a fitted effect of over 65% in size
#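 IDH1-R132H (0.5 ug/mL) preincubated 30 min with compound, then NADPH (0.016 mM) and alpha-KG (2 mM) added; 80 min at RT, pH 7.5. Remaining NADPH coupled via diaphorase/resazurin to fluorescence (540/590 nm); concentration-response curves normalized to no-enzyme control.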
# DRD3 agonist = D3 dopamine receptor (human) agonism | 410,000 tested, 0.58% active | D3R DiscoveRx beta-arrestin cells, luminescence, 90 min | max activation, % | AID 652048 | P35462; in the data active = max activation above about 30%; also: 0% is about no effect
#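 Cells at 1500/well, incubated overnight, then treated with pinned compounds (dopamine as control) for 90 min at 37 degrees C. DiscoveRx reagent added for 30 - 60 minutes at room temperature; luminescence read.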
# * marks the source's active call; other numbers are inactive results; ? = inconclusive; . = not tested or not shown; + = active, no number; [ ] = dose if it differs, or a comment. A selection: hits, their analogues and other compounds. The true share with any hit is near 2.9%. Unless noted, calls follow the shape of the dose curve; as a rule, active = well fitted curve in the direction sought with a large enough effect; inconclusive = small, poorly fitted or top-dose-only effect, or another doubt; inactive = no such curve, though single readings can be large; an effect the other way counts as inactive or inconclusive.
SMILES,Integrin act MD,B2AR arrestin,DRD3 antagonist,IDH1 R132H inh,DRD3 agonist
CCCC1C2CN(C(C)=O)CC=C2C(C#N)=C(N)C1(C#N)C#N (configuration not stated),-20%,0%,-10,-8%,-6
COc1ccc(C2C=C(c3ccc(C)c(C)c3)Nc3ncnn32)c(OC)c1OC (configuration not stated),-23%,0%,-68*,13%,-14
CCCCCCCCNCCS(=O)(=O)NC1CCCCC1,-43%,.,-91*,8%,-37
Cc1nc2ccn(Cc3ccco3)c(=O)c2cc1C(=O)NCc1ccccc1F,.,.,.,0%,8
CCn1nc(NS(=O)(=O)c2ccccc2)c2cc3ccc(C)cc3nc21,37%,0%,-63*,6%,-5
CCC1Nc2ncnc(N3CCN(c4ccccc4)CC3)c2N(Cc2ccc(Br)cc2)C1=O (configuration not stated),-23%,-2%,+,-5%,-88
N#CC(NC(=O)OCc1ccccc1)c1ccccc1 (configuration not stated),-5%,0%,-54*,-10%,-17
C=CCn1c(O)c(C2=c3ccccc3=NC2=O)s/c1=N/c1nccs1,-21%,0%,-1,2%,2
CCOc1ccc2nc(N3CCC(C(=O)Nc4ccccc4CC)CC3)sc2c1,.,.,.,10%,3
COC(=O)c1c(C)cc(O)c(C=O)c1O,-4%,.,-53*,-1%,-15
CC(=O)Nc1nc(-c2ccccc2)nc(-c2ccccc2OC(C)=O)n1,7%,0%,3,0%,3
COC(=O)c1ccccc1NC(=O)Nc1cc(C)ccn1,-22%,-1%,4,3%,-1
O=C(NC1CC(=O)N(c2cccc(F)c2)C1)C1CC1 (configuration not stated),.,.,.,-13%,17
O=C(Nc1ccc([N+](=O)[O-])cc1)c1cccc([N+](=O)[O-])c1,3%,.,16,2%,4
Cc1nn2c(=O)cc(COC(=O)c3cccc(NC(=O)c4ccc(F)cc4)c3)nc2s1,.,.,.,-1%,13
OC(CCN1CCCCC1)(c1ccccc1)c1ccccc1,.,0%,-10,6%,-35
CCc1nc2ccc(C(=O)NCCCN3CCCC3=O)cn2c1N(C)C(=O)COc1ccccc1,.,.,-5,.,4
Cc1nc2ccccc2c2oc(C(=O)N3CC(C)CC(C)C3)cc12 (configuration not stated),22%,0%,9,-2%,0
O=c1c2c(-c3ccccc3)csc2ncn1/N=C/c1c2ccccc2cc2ccccc12,11%[7.66 µM],0%,30,2%,14
O=C(N/N=C(\c1ccccc1)c1cccnc1)c1cccc(F)c1,-51%,-1%,-75*,3%,-11
COc1ccc(-n2c(Cc3cccn3C)nnc2SCC(=O)Nc2cccc(OC)c2)cc1,4%,0%,4,1%,5
Clc1ccccc1/C=N/N1CCN(Cc2ccccc2)CC1,34%,-4%,-23,2%,-17
CC[C@H](C)C(C(=O)N1CCN(C(=O)OC(C)(C)C)CC1)n1cc(C(Cc2ccc(O)cc2)NC(=O)OC(C)(C)C)nn1 (some centres not stated),8%,0%,73,2%,52*
CC(NS(C)(=O)=O)C(c1cccs1)N1CCN(C)CC1 (configuration not stated),15%[7.66 µM],0%,10,2%,-1
COc1ccc(-c2noc(CCCC(=O)N3CCN(c4cc(C)ccc4C)CC3)n2)cc1,-12%,0%,42,2%,5
SMILES,Integrin act MD,B2AR arrestin,DRD3 antagonist,IDH1 R132H inh,DRD3 agonist
Cn1c(C(=O)NCCCN2CCN(c3ccccc3F)CC2)cc2c(=O)n(C)c3ccccc3c21,-5%,0%,-73*,13%,-1
CCc1cccc(CC)c1NC(=O)CN1CCN(c2ccccc2)CC1,10%,-1%,-76*,3%,-10
O=C(NCCN1CCC(n2c(=O)[nH]c3ccccc32)CC1)C(c1ccccc1)c1ccccc1,.,.,-78*,.,-16
CC(=O)c1ccc(C(=O)N2CCc3c([nH]c4ccccc34)C2c2cccc(C)n2)s1 (configuration not stated),4%,0%,-56*,6%,-33
Cc1ccccc1NS(=O)(=O)c1ccc(C2CNC(=O)C2)cc1 (configuration not stated),?,0%,-104*,3%,-4
Cc1cc(CN2CCCC(CO)(Cc3cccc(Cl)c3)C2)n[nH]1 (configuration not stated),33%,-1%,-3,-7%,-18
